Experimental data taken from PubChem BioAssay (NCATS).
Records with an inconclusive call do not appear. The source made the active and inactive calls.

Experiment: qHTS for identification of novel therapeutic agents for treatment of microphthalmiaassociated transcription factor (MiT) renal cell carcinoma (RCC) (AID 1963991)
Details: CellTiter-Glo, 48 h; for Potency: active = Z-AUC below -0.8 in all three lines; for z-score: stronger effect = lower value
Description: PI: Marston Linehan Ph.D.
Urologic Oncology Branch, Center for Cancer Research (CCR)
National Cancer Institute (NCI), National Institute of Health (NIH), Bethesda, Maryland
MiT-Renal Cell Carcinoma (RCC) is characterized by genomic translocations involving microphthalmia-associated transcription factor (MiT) family members TFE3, TFEB, or MITF. MiT-RCC represents a specific subtype of sporadic RCC that is predominantly seen in young patients and can present with heterogeneous histological features making diagnosis challenging. Moreover, the disease biology of this aggressive cancer is poorly understood and there is no accepted standard of care therapy for patients with advanced disease. Tumor-derived cell lines have been established from human TFE3-RCC providing useful models for preclinical studies. TFE3-RCC tumor derived cell lines and their tissues of origin were characterized by IHC and gene expression analyses. An unbiased high-throughput drug screen was performed to identify novel therapeutic agents for treatment of MiT-RCC. Potential therapeutic candidates were validated in in vitro and in vivo preclinical studies. Mechanistic assays were conducted to confirm the on-target effects of drugs. The results of a high-throughput small molecule drug screen utilizing three TFE3-RCC tumor-derived cell lines identified five classes of agents with potential pharmacological efficacy, including inhibitors of phosphoinositide-3-kinase (PI3K) and mechanistic target of rapamycin (mTOR), and several additional agents, including the transcription inhibitor Mithramycin A. Upregulation of the cell surface marker GPNMB, a specific MiT transcriptional target, was confirmed in TFE3-RCC and evaluated as a therapeutic target using the GPNMB-targeted antibody-drug conjugate CDX-011. […] The results of the high-throughput drug screen and validation studies in TFE3-RCC tumor-derived cell lines have provided in vitro and in vivo preclinical data supporting the efficacy of the PI3K/mTOR inhibitor.
SEQUENCE No. (e.g., 1, 2, 3, etc.); […] (e.g., Cells, Incubation, Reagent, etc.); VALUE; DESCRIPTION.
1; Cells; 3 uL; white, solid-bottom Grenier assay plate.
2; Compounds; 23 nL; Kalypsis pin-tool (Wako USA).
3; Incubation; 48 hr; 37 C, 5% CO2, 95% humidity.
4; Reagent; 3 uL; CellTiter-Glo reagent (Promega).
5; Incubation; 15 min; room temperature.
6; Detection; Luminescence; ViewLux plate reader (PerkinElmer).
NOTES (numbers refer to Sequence numbers above)
1. Quantitative high-throughput screening (qHTS) of 1912 pharmacologically defined small molecule compounds was conducted on three TFE3-fusion cell lines bearing three different fusion partners (UOK109, UOK124, UOK145). Briefly, 500 cells in complete growth media were plated into white, solid-bottom, 1536-well tissue culture treated plates (Grenier Cat. 789173-F) using a Multidrop Combi cassette dispenser.
2. Twenty-three nanoliter of 1912 pharmacologically defined small molecule compounds of the NCATS Mechanism Interrogation PlatE (MIPE) version 4.0 were added to each assay plate using a Pintool Dispenser (Wako) equipped with 1536 pin head.
3. Plates were covered with stainless steel gasketed lids and incubated for 48 hours at standard cell culture conditions.
4. Viability was assessed by adding 3uL of CellTiter-Glo detection reagent (Promega).
5. Plates were covered with gasket lids and incubated for 15 minutes at room temperature.
6. Luminescence was measured on a ViewLux plate reader (PerkinElmer). Post-screen data processing used DMSO controls as 100% viability and empty wells as 0% viability and dose response curve fitting was done for all 11 concentrations for each compound.

[1] = TFE3-RCC UOK109 viability, measured here: UOK109 Z-AUC
[2] = TFE3-RCC viability, measured here: UOK124 Z-AUC
[3] = TFE3-RCC viability, measured here: UOK145 Z-AUC
Potency is the fitted concentration of half-maximal effect.

Row | SMILES | Potency (TFE3-RCC UOK109 viability) | z-score [1] | z-score [2] | z-score [3]
1 | CC(=O)O[C@H]1C(=O)[C@@]2(C)C([C@H](OC(=O)c3ccccc3)[C@]3(O)C[C@H](OC(=O)[C@H](O)[C@@H](NC(=O)c4ccccc4)c4ccccc4)C(C)=C1C3(C)C)[C@]1(OC(C)=O)CO[C@@H]1C[C@@H]2O (some centres not stated) | 41.8 nM (active) | -1.4 | -1.86 | -1.46
2 | CC(C)C[C@H](NC(=O)[C@H](Cc1ccccc1)NC(=O)c1cnccn1)B(O)O | 118 nM (active) | -1.97 | -3.15 | -4.08
3 | CCCCc1ccc2nc(NC(=O)OC)[nH]c2c1 | 16.6 nM (active) | -1.8 | -3.11 | -1.73
4 | CCOC(=O)C1=C(O)C(=O)N(Cc2ccccc2)C1 |  | 0.919 | 0.303 | 0.693
5 | CC1=C(C(=O)O)N2C(=O)[C@@H](NC(=O)[C@H](N)C3=CCC=CC3)[C@H]2SC1 |  | 1.56 | 0.465 | 0.657
6 | CCCCN(CCCC)CCC(O)c1cc2c(Cl)cc(Cl)cc2c2cc(C(F)(F)F)ccc12 (configuration not stated) |  | 0.318 | 0.539 | 0.552
7 | COc1c2occc2cc2ccc(=O)oc12 |  | -0.0945 | 0.483 | 0.177
8 | O=P(O)(O)C(O)(Cn1ccnc1)P(=O)(O)O |  | 0.735 | 1.17 | 1.01
9 | COc1c(O)cc2c(c1O)[C@@H]1O[C@H](CO)[C@@H](O)[C@H](O)[C@H]1OC2=O |  | 0.427 | 0.313 | -0.262
10 | COC(=O)C1=C(C)NC(C)=C(C(=O)OCCCN2CCC(c3ccccc3)(c3ccccc3)CC2)C1c1cccc([N+](=O)[O-])c1 (configuration not stated) |  | 1.29 | 0.568 | 0.759
11 | O=c1c(O)c(-c2cc(O)c(O)c(O)c2)oc2cc(O)cc(O)c12 |  | 0.252 | 0.375 | -0.367
12 | CC(C)c1nc(CN(C)C(=O)N[C@H](C(=O)N[C@@H](Cc2ccccc2)C[C@H](O)[C@H](Cc2ccccc2)NC(=O)OCc2cncs2)C(C)C)cs1 |  | -0.114 | -0.388 | 0.0556
13 | O=C(O)c1cn(-c2ccc(F)cc2)c2cc(N3CCNCC3)c(F)cc2c1=O |  | 0.863 | 0.568 | 0.628
